Experimental data taken from PubChem BioAssay AID708 (SRMLSC, 2007).
Among all 65,000 compounds or so, fewer than 10 were called active.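 The calls were made as follows: active = at 10 µM dose, initial 340 nm absorbance at least 2 fold that of control wells; inactive = change under 2 fold.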 Only a sample is shown.

Test: compound light absorbance at 340 nm, profiling panel, artefact control, biochemical, MLSMR library, data from PS, PMK, MK assays (AID 708);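 also: initial absorbance extrapolated from kinetic A340 decline of NADH oxidation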
Conditions: compound absorbance at 340 nm, fold over control; at 10 µM; active compounds read high

Fold change, inactive:
N#Cc1c(N)n(CCOC(=O)c2ccc(Cl)cc2)c2nc3ccccc3nc12 1.01
CCc1cc(=O)oc2cc(C)cc(OC(C)C(=O)O)c12 (stereo not drawn) 1.04
O=c1[nH]nc(CSCc2ccccc2Cl)[nH]1 1.04
Cn1c(=O)n(C)c2cc(CNc3ccc(N4CCOCC4)c(C(=O)O)c3)ccc21 1
O=C(Cn1c(=O)sc2ccccc21)Nc1ccc2c(c1)OCCO2 1.01
Cc1ccc(S(=O)(=O)NCc2cn3ccsc3n2)c(C)c1 0.97
CCOc1ccc(OCC)c(NC(=O)C(NS(=O)(=O)c2ccc3c(c2)oc(=O)n3C)C(C)C)c1 (stereo not drawn) 0.97
COCC(C)N=CC1=C(O)CC(C)(C)CC1=O (stereo not drawn) 0.95
NC(=O)CSc1c[nH]c2ccccc12 1.01
COc1ccc(NC(C)=O)cc1NC(=O)CN1CCN(c2ccccn2)CC1 0.97
CCN1CCN(c2ncnc3c2oc2nc(C)c4c(c23)CC(C)(C)OC4)CC1 0.99
COc1ccc2nc(NC(=O)c3ccc(Br)s3)sc2c1 1.1
CCOC(=O)c1c(N)c(C#N)nn1-c1ccccc1C(=O)OC 1
Cc1nnc(SCc2cc(=O)[nH]c(N3CCN(Cc4ccccc4)CC3)n2)s1 1.01
O=C(Nc1ccccc1)c1cccnc1Nc1ccccc1 1.1
CCN(Cc1nc2ccccc2c(=O)[nH]1)Cc1cc(=O)oc2cc(C)c(C)cc12 1.01
CC(C)C(=O)Nc1c(C(=O)c2ccc(F)cc2)oc2ccccc12 1.11
Cc1ccc(S(=O)(=O)NCC(=O)N(CC(=O)NC2CCCCC2)Cc2ccco2)cc1 0.98
Cc1ccc(C)c(N2CCN(S(=O)(=O)c3ccc4c(c3)oc(=O)n4C)CC2)c1 0.98
C=CCNc1ncnc2ccc(Br)cc12 1.1
O=C(CSc1nnc(-c2cccs2)n1Cc1ccco1)c1ccc2c(c1)OCO2 1.08
CC(C)(C)NC(=O)Cn1nnc(-c2ccccc2Cl)n1 1.03
ON=C1/C(=N\O)CC2(C/C1=N/O)OCCO2 0.99
COC(=O)CNC(=O)c1ccc2c(c1)S(=O)(=O)c1ccccc1C2=O 1.02
CCOC(=O)c1oc2ccccc2c1NC(=O)c1cccs1 1.02
CC(C)Oc1ccc(C2NC(=O)NC2=O)cc1 (stereo not drawn) 1
O=C(CS(=O)(=O)Cc1ccccc1)Nc1cccnc1 1.08
CCOC(=O)c1c(NC(=O)CCC(=O)NCc2ccco2)sc2c1CCCC2 1.03
